Measured values from PubChem BioAssay AID2014 (Sanford-Burnham Center for Chemical Genomics, 2009).
Out of some 290,000 compounds screened, about 3,000 (1%) were called active. The rule behind the calls is not given here. Shown is part of a subset that was picked to be rich in actives.

Target: Polyadenylate-binding protein 1 (Homo sapiens) (UniProt P11940)
Test: PABP poly(A) RNA binding inhibitors, primary screen, biochemical, fluorescence polarization, uHTS (AID 2014);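 note: calls also rest on retests at 20 µM and on dose response follow-up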
Settings: stronger effect = higher value

Sequence of Polyadenylate-binding protein 1 (Homo sapiens) (P11940 whole entry, looked up): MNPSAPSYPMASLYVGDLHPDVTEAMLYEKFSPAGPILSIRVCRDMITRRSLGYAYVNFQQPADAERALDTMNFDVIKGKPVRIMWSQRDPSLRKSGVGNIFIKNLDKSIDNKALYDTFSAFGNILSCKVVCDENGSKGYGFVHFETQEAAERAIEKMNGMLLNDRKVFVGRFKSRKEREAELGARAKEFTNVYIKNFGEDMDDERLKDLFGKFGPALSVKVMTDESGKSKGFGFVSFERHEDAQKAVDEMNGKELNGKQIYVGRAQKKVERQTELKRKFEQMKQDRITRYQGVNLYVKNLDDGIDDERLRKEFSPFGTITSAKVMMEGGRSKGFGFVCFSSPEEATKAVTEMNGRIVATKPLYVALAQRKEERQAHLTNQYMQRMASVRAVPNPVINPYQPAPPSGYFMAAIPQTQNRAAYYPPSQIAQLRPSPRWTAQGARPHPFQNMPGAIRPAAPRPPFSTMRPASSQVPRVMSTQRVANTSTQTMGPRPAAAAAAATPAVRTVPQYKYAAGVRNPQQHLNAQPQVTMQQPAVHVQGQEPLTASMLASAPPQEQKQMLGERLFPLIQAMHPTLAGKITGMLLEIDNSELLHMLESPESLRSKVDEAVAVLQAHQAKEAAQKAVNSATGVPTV

Cc1cc(C)n(Cc2cnc(N3CCOCC3)s2)n1
inhibition (at 35 µM): 55% (active) | inhibition (confirmation repeats, at 20 µM): 89.9%

O=C(NCCCc1ccccc1)C1CCC(=O)N(CCc2ccc(Cl)cc2)C1 (stereo not drawn)
inhibition (at 35 µM): 2.3% (inactive)

CC(=O)NC(Cc1ccc(F)c(F)c1)C(=O)NC1CCN(C(=O)c2ccc(C)cc2)CC1 (stereo not drawn)
inhibition (at 35 µM): 1.9% (inactive)

O=C(NCCCc1ccccc1)C(=O)NCC1OCCN1S(=O)(=O)c1ccccc1 (stereo not drawn)
inhibition (at 35 µM): 10.1% (inactive)

Nc1nc(SCC(=O)Nc2cc(C(F)(F)F)ccc2Cl)[nH]c(=O)c1NC(=O)c1ccco1
inhibition (at 35 µM): 2.8% (inactive)

COc1ccccc1NC(=O)C1CCN(C(=O)c2ccc(C(C)(C)C)cc2)CC1
inhibition (at 35 µM): 10.3% (inactive)

Cn1c(CCc2ccccc2)nnc1SCC(N)=O
inhibition (at 35 µM): -5.2% (inactive)

COc1cccc(NC(=O)N2CCC(NC(=O)C(Cc3cccc(C)c3)NC(C)=O)CC2)c1 (stereo not drawn)
inhibition (at 35 µM): 2.7% (inactive)

O=C(NCc1cccc(C(F)(F)F)c1)c1cccc(S(=O)(=O)N2CCN(Cc3ccccc3)CC2)c1
inhibition (at 35 µM): -3.2% (inactive)

Fc1cccc(Cl)c1CSc1ccc(-c2ccco2)nn1
inhibition (at 35 µM): -6.6% (inactive)

Cc1cc(/C=C2/SC(=O)N(CC(=O)N3CCCC3)C2=O)c(C)n1C
inhibition (at 35 µM): 19.7% (inactive)

Cc1cc(/C=C2\SC(=O)N(C)C2=O)c(C)n1-c1cccc(C(=O)O)c1
inhibition (at 35 µM): 67.4% (active)

CCCCCCc1cc2cc(-c3nnc(-c4ccccc4)o3)c(=O)oc2cc1O
inhibition (at 35 µM): 102% (active)

CC(=O)c1cnc(SCC(=O)O)nc1C
inhibition (at 35 µM): 54.3% (active) | inhibition (confirmation repeats, at 20 µM): 68.8%

Cc1cc(C)cc(NC(=O)CCN2C(=O)c3ccccc3C2=O)c1
inhibition (at 35 µM): 0.7% (inactive)

CC1CCCCC1NC(=O)CCS(=O)(=O)c1ccc2c(c1)NC(=O)CO2 (stereo not drawn)
inhibition (at 35 µM): 3.9% (inactive)

CCOC(=O)c1ccc(NC(=O)c2ccc(NC(=O)C3CCCO3)cc2)cc1 (stereo not drawn)
inhibition (at 35 µM): -0.4% (inactive)

CC(=O)Nc1ccc(NC(=O)CN2C(=O)COc3ccc(S(=O)(=O)N4CCCCC4)cc32)cc1
inhibition (at 35 µM): 0% (inactive)

c1ccc(C2=Nc3cccc4cccc(c34)N2)cc1
inhibition (at 35 µM): 11.1% (inactive)

CCOc1ccc(S(=O)(=O)Nc2ccc(OC)nc2)cc1
inhibition (at 35 µM): 9.7% (inactive)

O=c1ccn(Cc2ccccc2Cl)cc1
inhibition (at 35 µM): 7.8% (inactive)

CCSc1nnc(NC(=O)c2ccc(C)cc2)s1
inhibition (at 35 µM): -4.4% (inactive)

CCOC(=O)N1CCN(C(=O)COCc2cc(-c3ccc4c(c3)OCO4)on2)CC1
inhibition (at 35 µM): 3.8% (inactive)

Cc1ccc(/C=C/C(=O)Nc2ccc([N+](=O)[O-])c(NC(=O)/C=C/c3ccc(C)o3)c2)o1
inhibition (at 35 µM): 0% (active) | inhibition (confirmation repeats, at 20 µM): 119%

CC(NC(=O)CCCC1CCCCC1)c1ccc(S(N)(=O)=O)cc1 (stereo not drawn)
inhibition (at 35 µM): -0.5% (inactive)

CCOc1ccc(N(CC)S(=O)(=O)c2cccc3nsnc23)cc1
inhibition (at 35 µM): 51% (inactive) | inhibition (confirmation repeats, at 20 µM): 37.2%

CN(C(=O)CN1C(=O)S/C(=C\c2ccccc2F)C1=O)C1CCS(=O)(=O)C1 (stereo not drawn)
inhibition (at 35 µM): 11.1% (inactive)

COc1ccc(N=C(C)c2sc3ccccc3c2O)cc1
inhibition (at 35 µM): -3.8% (inactive)

Cc1ccc2[nH]c3c(c2c1)CN(C(=O)CN1CCN(c2ccccc2)CC1)CC3
inhibition (at 35 µM): 90.5% (active)

C=CCn1c(=S)[nH]c2scc(-c3ccco3)c2c1=O
inhibition (at 35 µM): 69.3% (active)

COCc1cc(C)n(CC(=O)NCC2CCCO2)c(=O)c1C#N (stereo not drawn)
inhibition (at 35 µM): -1.9% (inactive)

COc1cc(OC)cc(C(=O)NCCSCc2ccc(Cl)cc2)c1
inhibition (at 35 µM): -3.9% (inactive)

COc1ccc(C(CNC(=O)COc2ccc([N+](=O)[O-])cc2)N2CCCCC2)cc1 (stereo not drawn)
inhibition (at 35 µM): 1% (inactive)

COc1ccc(N2C(=O)C3CCCN3C2c2cccc(OC)c2)cc1 (stereo not drawn)
inhibition (at 35 µM): -1.1% (inactive)

COC(=O)c1cnn2c(C(F)(F)F)cc(-c3ccco3)nc12
inhibition (at 35 µM): 23.9% (inactive)

CN1CCc2nc(SC(C(=O)O)c3ccccc3)c(C#N)c(-c3cccs3)c2C1 (stereo not drawn)
inhibition (at 35 µM): 68.1% (active)

CC(C)c1ccc(Cc2nnc(NCCCO)[nH]c2=O)cc1
inhibition (at 35 µM): 3.4% (inactive)

CCc1ccc(OCC2c3cc(OC)c(OC)cc3CCN2C(C)=O)cc1 (stereo not drawn)
inhibition (at 35 µM): 6.8% (inactive)

O=C(NCCc1nnc2ccc(SCC(=O)N3CCOCC3)nn12)c1ccccc1
inhibition (at 35 µM): 6.6% (inactive)

Cc1cc(=O)n2[nH]c(-c3sccc3-n3c(C)ccc3C)cc2n1
inhibition (at 35 µM): 31.1% (active) | inhibition (confirmation repeats, at 20 µM): 94.5%

O=C(c1cc(-c2ccc(O)cc2)on1)N1CCOCC1
inhibition (at 35 µM): 2.9% (inactive)

Cc1cc(C)c(C(N)=O)c(Cl)n1
inhibition (at 35 µM): 74.6% (active) | inhibition (confirmation repeats, at 20 µM): 79.1%

CCc1c(-c2ccccc2)nc(N)c(C#N)c1-c1cccs1
inhibition (at 35 µM): -4.1% (inactive)

COc1ccc2[nH]c(=O)c(-c3noc(-c4ccc(F)cc4)n3)cc2c1
inhibition (at 35 µM): 1.1% (inactive)

Cc1cccc(OC(C)C(=O)N2CCc3ccccc3C2)c1 (stereo not drawn)
inhibition (at 35 µM): -5.4% (inactive)

Cc1ccc(N2CCN(C(=O)c3cccs3)CC2)c(C)c1
inhibition (at 35 µM): 3.2% (inactive)

Cc1cc(NC(=O)c2ccc(F)cc2)ccc1NC(=O)c1ccco1
inhibition (at 35 µM): 1.1% (inactive)
